Laboratory results taken from ChEMBL document CHEMBL4513216, “Probing the Open Global Health Chemical Diversity Library for Multistage-Active Starting Points for Next-Generation Antimalarials” (ACS Infect Dis, 2020).
Out of some 69,000 compounds screened, about 8,600 (12%) showed an effect of 50% or more. What follows is part of a selection rich in strong results, with near analogues and random picks from the rest.

What follows are compounds tested on Plasmodium berghei (assay: Screen against P. berghei liver stage (PbLuc), transformed with Luciferase, at 10uM). Details: tested at 10 uM.
Assay type: functional, HepG2
In the case of `COc1c(C2CCCN2C(=O)c2cccnc2N(C)C)c(C)nn1C` (stereo not given), the INHIBITION is reported as 23.4%. `CC(C)C(=O)NC1CC2(CCN(CC(=O)N(C)C)CC2)c2ccccc21` (stereo not given) showed an INHIBITION of 60.2%. `CC(C)COc1cncc(N2CCCN(CC(F)(F)F)CC2)n1` showed an INHIBITION of -1.04%. With `CCNc1cc2c(nn1)CCN(C(=O)CC1CCCC1)C2` the INHIBITION was 17.4%. `COc1ccccc1OCCCc1cc(C#N)ccn1` showed an INHIBITION of 45.7%. For `COc1c(C)cnc(CN(C)C2CCCCC2)c1C`, the INHIBITION was 72%. Compound `Cc1nc(C(C)(C)C)sc1C(=O)NCCNc1ncccc1C#N` has an INHIBITION of -26.6%. Compound `c1csc(CN2C[C@H](OCC3CC3)[C@H]3COC[C@H]32)n1` has an INHIBITION of 12.6%. For `COCCCNc1nc(CNC(=O)C2CCC2)cc(-c2ccco2)n1`, the INHIBITION was -3.34%. `Cc1cc(C(=O)NCCc2cn3nc(C)sc3n2)c(C)o1` gave an INHIBITION of -98.6%. `CC1CC(=O)c2cc(C(=O)N3CCc4ccccc4C3)c(=O)[nH]c2C1` (stereo not given) gave an INHIBITION of 10.9%. Work on `CN(C)c1cc(C(=O)N2CCCN(Cc3cscn3)CC2)ccn1` yielded an INHIBITION of 20.1%. With `CC(C)(C)CN(CCC#N)C(=O)c1cccc(CN2CCCC2)c1` the INHIBITION was -38.2%. With `CC(C)[C@H]1CN(Cc2c[nH]cn2)C[C@@H]1NC(=O)CC1CCC1` the INHIBITION was 57.3%. `Cc1nc(CCCNC(=O)C2CC(=O)N(C3CC3)C2)sc1C` (stereo not given) was tested, and the INHIBITION was 56.8%. In the case of `Cc1sc(CN)nc1-c1ccccc1`, the INHIBITION is reported as 6.54%. `CC(C)(C)OC(=O)N1CCC(C(=O)NCCNc2ncccn2)CC1` showed an INHIBITION of -33.9%. `CCCc1cc(N2CCCC2Cn2cc(C)cn2)n2ncnc2n1` (stereo not given) gave an INHIBITION of -60.9%. `Cc1ccc(C(=O)N2CCO[C@H]3[C@H](OCc4ccccn4)CC[C@@H]32)o1` gave an INHIBITION of -31.3%. In the case of `CC(c1ccc(S(N)(=O)=O)cc1)N(C)C(=O)c1ccccc1I` (stereo not given), the INHIBITION is reported as -43.5%. `c1cc(CN(CCCn2ccnc2)Cc2ccoc2)ccn1` gave an INHIBITION of 24.7%. Work on `O=C(C1CCCCC1)N1CCN(Cc2nc(-c3ccco3)no2)CC1` yielded an INHIBITION of 23.7%. Work on `CN(Cc1cnc(C(C)(C)C)nc1)Cc1nc2ccc(F)cc2[nH]1` yielded an INHIBITION of -0.18%. In the case of `CCCNc1cc(-c2c[nH]nc2C2CCN(C(=O)C3CCC3)C2)ccn1` (stereo not given), the INHIBITION is reported as 87.35%. In the case of `CNC(=O)c1ccc(CNC(=O)NCCN(C)C2CCCC2)cc1`, the INHIBITION is reported as -2.53%. `O=C(O)c1cc(-c2ccoc2)cc(S(=O)(=O)NC2CC2)c1` showed an INHIBITION of 27.6%. `Cc1cc(NCCC(=O)NC2CCS(=O)(=O)C2)nc(-c2ccncc2)n1` (stereo not given) was tested, and the INHIBITION was 15.7%. `Cc1cnc(C)c(N2CCC(Cc3ccccc3Cl)(C(=O)O)CC2)n1` was tested, and the INHIBITION was 13.5%. Compound `Cc1ccc(CNC(=O)c2cc(Cn3ccnc3C(C)C)[nH]n2)o1` has an INHIBITION of 63%. In the case of `CCC[C@H]1CN(Cc2cscn2)C[C@@H]1NC(=O)C1(COC)CCC1`, the INHIBITION is reported as 48.5%. For `CCN1Cc2ccccc2CC2(CCN(CC3CCC3)CC2)C1=O`, the INHIBITION was 36.5%. `Cc1nccn1C1CCCN(C(=O)c2ccc3c(c2)CCC3)C1` (stereo not given) showed an INHIBITION of -0.96%. Work on `C=c1nc(NC)sc1=C1NC(c2c(C)ncc3c2CCNC3)=NO1` yielded an INHIBITION of 39.3%. `CCOC(=O)CCN(Cc1cccnc1)C(=O)c1cc(Cl)c[nH]1` showed an INHIBITION of 57.5%. `O=c1c2ccccc2nnn1CN(CC1CCOC1)C1CC1` (stereo not given) was tested, and the INHIBITION was -5.92%. In the case of `CCS(=O)(=O)N1CC[C@H]2CO[C@H](CN(C)C)[C@H]2C1`, the INHIBITION is reported as 19.4%. Work on `CC(Cn1cccn1)NCc1nc(-c2ccco2)no1` (stereo not given) yielded an INHIBITION of 12.7%. `Cc1ccc2cc(CNCCN3CCCC3)c(=O)[nH]c2c1` gave an INHIBITION of 39.7%. With `O=C1NCC(C(=O)Nc2ncc(Cc3ccccc3F)s2)N1` (stereo not given) the INHIBITION was -17.4%. In the case of `CC(C)Nc1ncnc2c1CCN(C(=O)NCc1cccnc1)CC2`, the INHIBITION is reported as -1.15%. `CS(=O)(=O)N1CC[C@H]2C[C@@H](C(=O)N3CCOCC3)O[C@@H]2C1` was tested, and the INHIBITION was 25.4%. Work on `CCn1cnnc1CN(C)Cc1nc(-c2cc(OC)ccc2F)oc1C` yielded an INHIBITION of 50.4%. Work on `CNC(=O)NCC(=O)Nc1ccccc1N1CCc2ccccc21` yielded an INHIBITION of 30.5%. Compound `CCC(CNC(=O)c1ccc(F)cc1F)N1CCc2ccccc2C1` (stereo not given) has an INHIBITION of 64.3%. Compound `CNS(=O)(=O)c1ccc(C(=O)N2CCCC2c2ccccc2C)o1` (stereo not given) has an INHIBITION of 7.27%. For `CC(=O)Nc1ccc(-c2ccccc2NC(=O)CN)cc1`, the INHIBITION was -17.7%. With `CC(C)(C)OC(=O)N1CC(=O)N(Cc2ccco2)CC(O)C1` (stereo not given) the INHIBITION was 29.8%. For `Cn1cc(CN2C[C@H]3CCC[C@@]3(COc3cccnc3)C2)cn1`, the INHIBITION was 52.1%. With `CSc1ccc(CN2CCCC3(CNC(=O)c4ccccc4O3)C2)cc1` (stereo not given) the INHIBITION was 73.7%. In the case of `Cc1[nH]nc(CCC(=O)NCC2CCCN(C3CCCC3)C2)c1C` (stereo not given), the INHIBITION is reported as 41.6%.
